Reference: PubChem BioAssay (EPA / NIEHS)
Results filed as inconclusive are left out. The source made the active and inactive calls. Rule for the calls, unless noted: active = hit-call score of the fitted dose curve at least 0.9, where 1 is the maximum; inconclusive = response in the unintended direction; inactive = score below 0.9.

Experiments:
[1] = TOX21_p53_BLA_p2_viability: Viability Assessment in the Tox21 HCT-116 p53 Agonism Beta-lactamase Assay, Phase 2 (AID 2283591);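 note: actives lower the ATP signal meaning cytotoxicity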
How it was run: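 Cytotoxicity readout: CellTiter-Glo ATP luminescence, 30 min at room temperature, after the beta-lactamase read. Cells were HCT116 exposed 16 h at 37C to compounds pin-transferred at 217-fold dilution from DMSO stocks.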

[2] = target: Cellular tumor antigen p53 (Homo sapiens) (UniProt P04637); test: TOX21_p53_BLA_p2_ratio: Tox21 HCT-116 p53 Agonism Beta-lactamase Assay, Ratio, Phase 2 (AID 2283592)
How it was run: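 Read-out is the blue/green (460/530 nm, 405 nm excitation) ratio after 2 h CCF4-AM loading, fitted as gain versus DMSO. Compounds, pinned at 217-fold dilution from DMSO stocks, stayed 16 h on HCT-116 beta-lactamase reporter cells seeded 5 h earlier.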

[3] = TOX21_p53_BLA_p3_viability: Viability Assessment in the Tox21 HCT-116 p53 Agonism Beta-lactamase Assay, Phase 3 (AID 2283593)
How it was run: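 Cellular ATP was quantified by CellTiter-Glo luminescence, read after 30 min at room temperature. Beforehand, HCT116 cells (4000/well) received compound 5 h post-seeding, 217-fold diluted from DMSO, then incubated 16 h at 37C.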

[4] = target: Cellular tumor antigen p53 (Homo sapiens) (UniProt P04637); test: TOX21_p53_BLA_p3_ratio: Tox21 HCT-116 p53 Agonism Beta-lactamase Assay, Ratio, Phase 3 (AID 2283596)
How it was run: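 Cells were seeded at 4000/well, rested 5 h at 37C, then dosed with DMSO compound solutions (217-fold dilution) for 16 h. CCF4-AM substrate was loaded for 2 h at room temperature, and the 460/530 nm emission ratio was fitted for gain of signal versus DMSO.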

[5] = TOX21_p53_BLA_p4_viability: Viability Assessment in the Tox21 HCT-116 p53 Agonism Beta-lactamase Assay, Phase 4 (AID 2283597);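 note: hits lower the luminescence signal meaning cytotoxicity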
How it was run: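 Cytotoxicity as reduced cellular ATP (CellTiter-Glo luminescence, 30 min room temperature), measured in the same wells following the CCF4 FRET p53 reading. Human HCT-116 cells received compounds in DMSO (217-fold dilution) for 16 h.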

[6] = TOX21_p53_BLA_p5_viability: Viability Assessment in the Tox21 HCT-116 p53 Agonism Beta-lactamase Assay, Phase 5 (AID 2283600)
How it was run: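 Viability came from CellTiter-Glo ATP luminescence, read after 30 min at room temperature. Before this, HCT-116 p53-bla cells (4000/well) had 16 hours of compound exposure at 37C, with DMSO stocks diluted 217-fold on transfer.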

[7] = target: Cellular tumor antigen p53 (Homo sapiens) (UniProt P04637); test: TOX21_p53_BLA_p4_ratio: Tox21 HCT-116 p53 Agonism Beta-lactamase Assay, Ratio, Phase 4 (AID 2283601)
How it was run: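 Signal is the blue/green (460nm/530nm) ratio of cleaved versus uncleaved CCF4-AM substrate, read after 2 h substrate loading. Cells were HCT116 carrying the p53-responsive beta-lactamase reporter, dosed 16 h at 37C, 5% CO2; CellTiter-Glo measured in parallel.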

[8] = TOX21_PR_BLA_Followup_Agonist_viability: Viability Assessment in the Tox21 HEK293 Progesterone Receptor (PR) Agonism Beta-lactamase Follow-Up Assay (AID 2283935);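 note: signal loss means lower viability so actives are cytotoxic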
How it was run: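 Cells were plated in medium with 2% charcoal-stripped FBS and rested 6 hr. Compounds in DMSO were then added for 16 hr at 37C, followed by the FRET substrate step and CellTiter-Glo luminescence after 30 min.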

[9] = TOX21_PR_BLA_Followup_Antagonist_viability: Viability Assessment in the Tox21 HEK293 Progesterone Receptor (PR) Antagonism Beta-lactamase Follow-Up Assay (AID 2283936);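 note: cells exposed to compound with R5020 agonist for 16 h; hits lower the luminescence signal meaning cytotoxicity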
How it was run: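 PR-UAS-bla HEK293T cells in medium with 2% charcoal-stripped FBS were treated with compounds plus R5020 for 16 hr at 37C. After the beta-lactamase read, CellTiter-Glo was added to the same wells and luminescence read after 30 min at room temperature.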

PGR (gene 5241) = PGR (gene 5241) (UniProt P06401); test: TOX21_PR_LUC_Followup_Antagonist: Tox21 HEK293 Progesterone Receptor (PR) Antagonism Luciferase Follow-Up Assay (AID 2283938);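 note: curve fitted upward as signal gain over DMSO baseline despite antagonist label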
How it was run: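 Luminescence from ONE-Glo was measured 30 min after reagent addition, following 16 h exposure of HEK293-PR-A-luc cells (3,000/well, plated 5 h earlier) to DMSO-dissolved compounds at 37C; DMSO served as baseline.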

[10] = TOX21_PR_LUC_Followup_Antagonist_viability: Viability Assessment in the Tox21 HEK293 Progesterone Receptor (PR) Antagonism Luciferase Follow-Up Assay (AID 2283940)
How it was run: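 HEK293-PR-A-luc, 3,000 cells/well; 5 h at 37C/0% CO2; compound pin transfer; 16 h incubation; CellTiter-Glo ATP luminescence, signal loss = cytotoxicity.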

[11] = target: Thyroid hormone receptor alpha (Rattus norvegicus) + Thyroid hormone receptor beta (Rattus norvegicus) (UniProt P18113+P63059); test: TOX21_TR_LUC_GH3_Agonist_Followup: Tox21 GH3 Thyroid Hormone Receptor Agonism Luciferase Follow-Up Assay (AID 2283939)
How it was run: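 Agonist-mode confirmatory run: 15 concentrations (5 nM to 92 uM final) on GH3 rat pituitary cells, 24 h at 37C/5% CO2, T3 as positive control. Luminescence read with ONE-Glo after 30 min.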

THRA (gene 7067) = THRA (gene 7067) (UniProt P10827); test: TOX21_TRA_COA_Agonist_Followup_ratio: Tox21 Thyroid Hormone Receptor alpha Agonism through Coactivator Recruitment Follow-Up Assay, Ratio (AID 2283948; active = hit-call score of the fitted dose curve at least 0.9, where 1 is the maximum; inactive = score below 0.9)
How it was run: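 Cell-free TR-FRET coactivator recruitment: GST-tagged TRα LBD (2.5 nM) with 0.10% BSA was incubated with compound, then fluorescein-SRC-2 peptide (200 nM) and Tb-anti-GST antibody (2 nM) added. 520:495 nm ratio normalized to DMSO (0%) and T3 (100%).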

THRB (gene 7068) [12] = target: THRB (gene 7068) (UniProt P10828); test: TOX21_TRB_BLA_Agonist_Followup_ratio: Tox21 Thyroid Hormone Receptor beta Agonism Beta-lactamase (BLA) Follow-Up Assay, Ratio (AID 2283954)
How it was run: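 Agonist mode: compounds (11-point, triplicate) incubated 18 h with HEK293T cells carrying GAL4-DBD/human TRβ-LBD and UAS-β-lactamase. Blue/green (460/530 nm) FRET ratio read after 2 h CCF4-AM loading; CellTiter-Glo viability run in the same plates.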

THRB (gene 7068) [13] = target: THRB (gene 7068) (UniProt P10828); test: TOX21_TRB_COA_Agonist_Followup_ratio: Tox21 Thyroid Hormone Receptor beta Agonism through Coactivator Recruitment Follow-Up Assay, Ratio (AID 2283963; active = hit-call score of the fitted dose curve at least 0.9, where 1 is the maximum; inactive = score below 0.9)
How it was run: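 Agonism is measured as coactivator recruitment in a purified-protein TR-FRET format, using GST-TRβ LBD at 5.0 nM, fluorescein-SRC-2 peptide at 200 nM and Tb-labeled anti-GST antibody at 2 nM. Values are 520:495 nm ratios relative to DMSO (0%) and T3 (100%).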

[14] = target: Retinoic acid receptor RXR-alpha (Homo sapiens) (UniProt P19793); test: TOX21_TR_RXR_BLA_Agonist_Followup_ratio: Tox21 Thyroid Hormone Receptor beta Retinoid X Receptor alpha (RXRa) Agonism Beta-lactamase (BLA) Follow-Up Assay, Ratio (AID 2283968)
How it was run: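 Cells were first allowed to attach for 5 h, after which compounds in DMSO were pinned at 11 concentrations and incubated 16 h at 37C. LiveBLAzer CCF4-AM substrate was then added for 2 h at room temperature before reading 460 and 530 nm fluorescence.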

[15] = TOX21_TR_RXR_BLA_Agonist_Followup_viability: Viability Assessment in the Tox21 Thyroid Hormone Receptor beta Retinoid X Receptor alpha (RXRa) Agonism Beta-lactamase (BLA) Follow-Up Assay (AID 2283970)
How it was run: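 Viability counter-screen run alongside the RXRa bla follow-up: HEK293T reporter cells were treated for 16h at 37C in stripped-serum medium, then ATP was quantified by luciferase-coupled CellTiter-Glo. Decreased signal relative to DMSO marked cytotoxicity.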

[16] = CCTE_Harrill_HTTr_Viability_MCF7: CCTE's 6-hour Cell Viability Assessment for the High-Throughput Transcriptomics (HTTr) Platform, in MCF-7 cells cultured in DMEM + 10% fetal bovine serum, Harrill Lab (AID 2284010; active = hit-call score of the fitted dose curve at least 0.9, where 1 is the maximum; inactive = score below 0.9)
How it was run: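 Read-out is propidium iodide gain of signal by high-content imaging, reflecting membrane integrity loss. Measurements are taken 6 h after dosing, eight concentrations per chemical, with DMSO serving as baseline for bidirectional curve fitting.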

[17] = CCTE_Harrill_HTTr_Apoptosis_MCF7: CCTE's 6-hour Apoptosis Assessment for the High-Throughput Transcriptomics (HTTr) Platform, in MCF-7 cells cultured in DMEM + 10% fetal bovine serum, Harrill Lab (AID 2284011; active = hit-call score of the fitted dose curve at least 0.9, where 1 is the maximum; inactive = score below 0.9)
How it was run: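 High-content imaging of CellEvent Caspase 3/7 Green signal follows a six-hour exposure, with eight concentrations per chemical. MCF-7 cells grown in DMEM plus 10% fetal bovine serum; activity fitted in both directions against DMSO.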

[18] = CCTE_Harrill_HTTr_CellCount_MCF7: CCTE's Cell Proliferation Assessment for the High-Throughput Transcriptomics (HTTr) Platform, Harrill Lab (AID 2284012);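 note: cells exposed to compound for six hours; intended direction is loss of nuclei count meaning fewer cells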
How it was run: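 Cell count served as viability reporter: loss of Hoechst-stained nuclei, counted by high content imaging, marks decreased growth or survival. Exposure was 6 h in MCF-7 cells across eight concentrations, with DMSO as baseline.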

Measured: AC50

Chain of Cellular tumor antigen p53 (Homo sapiens) (P04637 whole entry, looked up): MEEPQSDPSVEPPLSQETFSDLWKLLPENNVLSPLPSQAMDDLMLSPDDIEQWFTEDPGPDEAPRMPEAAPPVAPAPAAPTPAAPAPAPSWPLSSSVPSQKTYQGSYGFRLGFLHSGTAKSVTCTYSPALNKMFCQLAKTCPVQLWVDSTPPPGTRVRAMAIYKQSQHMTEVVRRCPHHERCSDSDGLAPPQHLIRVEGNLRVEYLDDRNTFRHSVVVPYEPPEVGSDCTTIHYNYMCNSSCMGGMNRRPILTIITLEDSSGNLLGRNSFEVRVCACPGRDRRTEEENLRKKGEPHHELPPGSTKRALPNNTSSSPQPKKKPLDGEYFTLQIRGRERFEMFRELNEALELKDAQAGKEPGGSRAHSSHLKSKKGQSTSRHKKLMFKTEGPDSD
Chain of THRB (gene 7068) (P10828 whole entry, looked up, the tested form may be a part): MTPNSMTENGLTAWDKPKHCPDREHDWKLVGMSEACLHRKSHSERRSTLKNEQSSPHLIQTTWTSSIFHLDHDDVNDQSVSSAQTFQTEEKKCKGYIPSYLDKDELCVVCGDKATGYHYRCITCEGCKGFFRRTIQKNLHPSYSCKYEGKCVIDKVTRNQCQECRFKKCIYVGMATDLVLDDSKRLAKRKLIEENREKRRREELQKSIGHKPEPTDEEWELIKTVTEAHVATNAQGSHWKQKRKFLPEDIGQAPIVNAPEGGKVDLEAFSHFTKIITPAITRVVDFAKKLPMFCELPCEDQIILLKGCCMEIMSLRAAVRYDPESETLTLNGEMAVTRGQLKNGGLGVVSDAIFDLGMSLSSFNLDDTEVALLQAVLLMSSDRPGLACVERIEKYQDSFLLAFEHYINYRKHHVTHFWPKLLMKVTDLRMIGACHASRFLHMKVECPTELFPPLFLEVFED
Chain of THRA (gene 7067) (P10827 whole entry, looked up, the tested form may be a part): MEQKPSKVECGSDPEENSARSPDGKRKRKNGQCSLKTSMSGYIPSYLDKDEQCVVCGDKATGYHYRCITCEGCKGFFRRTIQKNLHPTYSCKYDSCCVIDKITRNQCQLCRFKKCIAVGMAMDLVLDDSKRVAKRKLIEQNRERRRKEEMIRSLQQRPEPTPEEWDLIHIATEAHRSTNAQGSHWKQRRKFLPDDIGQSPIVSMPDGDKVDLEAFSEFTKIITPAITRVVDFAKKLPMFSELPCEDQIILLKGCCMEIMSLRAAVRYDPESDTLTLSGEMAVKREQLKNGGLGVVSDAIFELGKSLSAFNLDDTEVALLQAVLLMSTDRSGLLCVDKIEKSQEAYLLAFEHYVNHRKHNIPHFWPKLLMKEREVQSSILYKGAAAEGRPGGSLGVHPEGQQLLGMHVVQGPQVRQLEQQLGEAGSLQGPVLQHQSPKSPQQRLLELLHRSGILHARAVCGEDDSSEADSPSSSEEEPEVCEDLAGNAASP
Chain of PGR (gene 5241) (P06401 whole entry, looked up): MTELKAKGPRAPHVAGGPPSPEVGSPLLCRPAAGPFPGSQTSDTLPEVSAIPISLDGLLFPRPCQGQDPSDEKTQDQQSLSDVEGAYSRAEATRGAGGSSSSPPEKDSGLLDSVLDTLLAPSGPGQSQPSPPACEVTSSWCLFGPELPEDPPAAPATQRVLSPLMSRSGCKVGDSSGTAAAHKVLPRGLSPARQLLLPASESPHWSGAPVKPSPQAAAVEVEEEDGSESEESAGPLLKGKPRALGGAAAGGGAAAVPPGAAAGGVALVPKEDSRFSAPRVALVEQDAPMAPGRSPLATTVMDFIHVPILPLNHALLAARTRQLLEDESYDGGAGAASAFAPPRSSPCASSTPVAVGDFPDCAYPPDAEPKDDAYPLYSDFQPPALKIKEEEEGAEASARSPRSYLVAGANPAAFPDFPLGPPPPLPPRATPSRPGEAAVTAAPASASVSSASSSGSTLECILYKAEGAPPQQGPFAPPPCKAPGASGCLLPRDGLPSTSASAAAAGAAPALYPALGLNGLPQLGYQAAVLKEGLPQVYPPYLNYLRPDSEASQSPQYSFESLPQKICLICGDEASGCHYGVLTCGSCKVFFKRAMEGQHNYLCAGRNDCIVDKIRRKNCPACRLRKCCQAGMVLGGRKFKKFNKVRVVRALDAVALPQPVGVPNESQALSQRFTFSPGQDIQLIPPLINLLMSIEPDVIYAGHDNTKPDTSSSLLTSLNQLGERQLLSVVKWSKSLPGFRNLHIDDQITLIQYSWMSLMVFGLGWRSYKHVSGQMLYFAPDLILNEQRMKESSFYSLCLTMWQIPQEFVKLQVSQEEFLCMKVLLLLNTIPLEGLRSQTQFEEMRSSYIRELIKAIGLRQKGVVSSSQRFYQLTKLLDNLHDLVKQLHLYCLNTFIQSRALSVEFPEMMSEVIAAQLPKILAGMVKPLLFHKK
Chain of Retinoic acid receptor RXR-alpha (Homo sapiens) (P19793 whole entry, looked up): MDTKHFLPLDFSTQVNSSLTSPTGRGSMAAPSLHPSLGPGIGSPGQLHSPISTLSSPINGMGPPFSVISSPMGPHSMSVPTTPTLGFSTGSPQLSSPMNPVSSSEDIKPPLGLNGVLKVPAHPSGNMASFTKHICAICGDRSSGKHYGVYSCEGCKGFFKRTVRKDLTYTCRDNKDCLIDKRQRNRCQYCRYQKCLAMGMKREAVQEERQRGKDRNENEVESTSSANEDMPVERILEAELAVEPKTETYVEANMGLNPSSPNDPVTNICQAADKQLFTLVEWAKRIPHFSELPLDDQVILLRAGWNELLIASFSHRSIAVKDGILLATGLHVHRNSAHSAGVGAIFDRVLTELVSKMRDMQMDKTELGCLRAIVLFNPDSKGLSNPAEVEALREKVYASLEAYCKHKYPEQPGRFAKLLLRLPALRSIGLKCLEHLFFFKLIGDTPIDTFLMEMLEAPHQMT
Chain of Thyroid hormone receptor alpha (Rattus norvegicus) + Thyroid hormone receptor beta (Rattus norvegicus) (P63059 whole entry, looked up): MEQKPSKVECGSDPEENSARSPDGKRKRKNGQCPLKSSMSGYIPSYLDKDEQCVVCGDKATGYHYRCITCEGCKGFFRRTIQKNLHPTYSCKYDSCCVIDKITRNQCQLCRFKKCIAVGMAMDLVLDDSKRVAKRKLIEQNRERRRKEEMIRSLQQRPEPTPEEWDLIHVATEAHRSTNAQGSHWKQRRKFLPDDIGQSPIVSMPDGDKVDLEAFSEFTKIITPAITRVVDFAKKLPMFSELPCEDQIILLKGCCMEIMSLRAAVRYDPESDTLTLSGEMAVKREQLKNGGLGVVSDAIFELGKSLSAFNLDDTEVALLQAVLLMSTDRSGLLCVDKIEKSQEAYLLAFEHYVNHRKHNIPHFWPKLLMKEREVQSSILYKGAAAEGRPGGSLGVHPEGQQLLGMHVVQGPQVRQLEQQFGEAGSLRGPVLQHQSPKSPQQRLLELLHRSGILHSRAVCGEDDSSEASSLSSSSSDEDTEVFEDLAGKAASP
Chain of Thyroid hormone receptor alpha (Rattus norvegicus) + Thyroid hormone receptor beta (Rattus norvegicus) (P18113 whole entry, looked up): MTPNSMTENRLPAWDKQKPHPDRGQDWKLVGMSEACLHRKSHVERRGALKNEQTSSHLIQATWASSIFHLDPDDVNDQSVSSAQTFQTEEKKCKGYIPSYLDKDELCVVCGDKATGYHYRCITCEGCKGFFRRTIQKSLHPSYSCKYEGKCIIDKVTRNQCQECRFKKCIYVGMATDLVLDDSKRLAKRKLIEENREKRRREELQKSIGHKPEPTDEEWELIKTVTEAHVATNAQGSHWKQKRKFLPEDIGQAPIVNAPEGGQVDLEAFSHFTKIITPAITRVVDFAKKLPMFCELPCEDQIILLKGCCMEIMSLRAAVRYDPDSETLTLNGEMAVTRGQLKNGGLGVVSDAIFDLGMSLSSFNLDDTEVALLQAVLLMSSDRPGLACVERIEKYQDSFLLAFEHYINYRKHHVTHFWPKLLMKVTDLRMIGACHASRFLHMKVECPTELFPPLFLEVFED

Nc1ccc(N=Nc2ccccc2)c(N)c1
inactive: [1] | [2] | [3] | [4] | [5] | [6] | [7]

O=C(CO)[C@@H](O)[C@H](O)[C@H](O)CO
inactive: [1] | [2] | [3] | [4] | [5] | [7]

CC(C)(C)C(=O)OCOC(=O)C1N2C(=O)CC2S(=O)(=O)C1(C)C (stereo not given)
inactive: [1] | [2] | [3] | [4] | [5] | [7]

Cc1cc(C(C)(C)C)c(O)c(C)c1Cn1c(=O)n(Cc2c(C)cc(C(C)(C)C)c(O)c2C)c(=O)n(Cc2c(C)cc(C(C)(C)C)c(O)c2C)c1=O
active: [4] 56.3 µM
inactive: [1] | [2] | [3] | [5] | [6] | [7]

C[N+]1(C)[C@@H]2CC(OC(=O)C(O)(c3cccs3)c3cccs3)C[C@H]1[C@@H]1O[C@@H]12 (stereo not given in full)
inactive: [1] | [2] | [3] | [4] | [5] | [7]

CCCCN1CCCC1C(=O)Nc1c(C)cc(C)cc1C (stereo not given)
inactive: [1] | [2] | [3] | [4] | [5] | [6] | [7] | [8] | [9] | PGR (gene 5241) | [10]

COc1cc(C)nc(-n2nc(C)cc2OC)n1
inactive: [1] | [2] | [3] | [4] | [5] | [6] | [7]

O=C[C@H](O)[C@@H](O)[C@@H](O)[C@H](O)CO
inactive: [1] | [2] | [3] | [4] | [5] | [6] | [7]

O
inactive: [1] | [2] | [3] | [4] | [5] | [7]

CSCC[C@H](NC(=O)[C@H](Cc1ccc(OS(=O)(=O)O)cc1)NC(=O)[C@@H](N)CC(=O)O)C(=O)NCC(=O)N[C@@H](Cc1c[nH]c2ccccc12)C(=O)N[C@@H](CCSC)C(=O)N[C@@H](CC(=O)O)C(=O)N[C@@H](Cc1ccccc1)C(N)=O
not listed: [8] | [9] | PGR (gene 5241) | [10] | [16] | [17] | [18]
inactive: all other assays above

CC1=C2[C@H](/C=C(\C)C(=O)O)CC[C@@H](C)[C@H]2CC1
inactive: [1] | [2] | [3] | [4] | [5] | [6] | [7]

O=C(O)CCCCCC(=O)O
inactive: [1] | [2] | [3] | [4] | [5] | [6] | [7]

O=c1n(CCCN2CCN(c3cccc(Cl)c3)CC2)nc2ccccn12
inactive: [1] | [2] | [3] | [4] | [5] | [6] | [7] | [16] | [17] | [18]
